Measured values published in PubChem BioAssay AID628 (Vanderbilt High Throughput Screening Facility, 2007).
The whole screen tested about 64,000 compounds, of which about 2,200 (3.4%) were called active. The full list was thinned out, with actives kept by preference. Unmarked numbers belong to inactive results.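 How the source made its calls: active means calcium fluorescence response, raw or row-and-column corrected B-score, differing from the plate sample mean either way at a set confidence level, mostly lower; inactive means the rest.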

What follows are compounds tested against Muscarinic acetylcholine receptor M1 (Rattus norvegicus) (UniProt P08482) (assay: blocks the rat M1 muscarinic receptor response to acetylcholine (AID 628)). Conditions: CHO-M1 cells, Fluo-4 calcium, ACh EC80 antagonist mode; at 10 µM; active compounds read low.
Sequence of Muscarinic acetylcholine receptor M1 (Rattus norvegicus) (P08482 whole entry, looked up): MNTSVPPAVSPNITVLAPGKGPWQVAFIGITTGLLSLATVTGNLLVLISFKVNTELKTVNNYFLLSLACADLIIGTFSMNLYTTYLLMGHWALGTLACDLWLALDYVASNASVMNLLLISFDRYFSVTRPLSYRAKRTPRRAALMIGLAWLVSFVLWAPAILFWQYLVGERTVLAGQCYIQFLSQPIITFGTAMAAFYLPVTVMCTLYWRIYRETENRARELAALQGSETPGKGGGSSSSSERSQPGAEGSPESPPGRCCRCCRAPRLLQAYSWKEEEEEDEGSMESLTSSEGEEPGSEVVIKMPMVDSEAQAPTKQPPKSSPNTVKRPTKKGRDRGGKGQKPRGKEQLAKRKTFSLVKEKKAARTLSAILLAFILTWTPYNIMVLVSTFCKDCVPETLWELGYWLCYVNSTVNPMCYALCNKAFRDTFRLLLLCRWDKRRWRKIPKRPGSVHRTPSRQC

| Compound | B-score |
| --- | --- |
| CC1(C)NC(=O)N(CCOc2cccc(Oc3ccccc3)c2)C1=O | -0.997 |
| CCOC(=O)Cc1csc(NC(=O)CSc2nc(C)cc(=O)[nH]2)n1 | -0.287 |
| O=C(CCN1C(=O)COc2ccccc21)NCCCN1CCN(c2ccc(F)cc2)CC1 | -2.15 (active) |
| CCOc1ccccc1C1CC(c2ccccc2)Nc2nc(N)nn21 (stereo not given) | 0.59 |
| Cc1c(C)c2cc3c4c(oc3c(C)c2oc1=O)CCCC4 | -2.52 (active) |
| C=C(C)Cn1c(N2CCCC2)nc2c1c(=O)[nH]c(=O)n2C | -2.42 (active) |
| O=C(Nc1nnc(-c2ccc(Cl)cc2)o1)c1ccccc1Br | 0.257 |
| Cc1cc(NC(=O)COn2nnc3ccccc32)no1 | -0.00408 |
| OC1CN=C2Sc3ccccc3N2C1 (stereo not given) | -0.000781 |
| O=C(CN1CCOCC1)Nc1c2c(nc3c1CCC3)CCC2 | -0.251 |
| CC(=O)C1=C(O)C(=O)N(c2ccc(S(N)(=O)=O)cc2)C1c1ccccc1F (stereo not given) | -0.56 |
| CCN1CCN(C(=O)CN(C)S(=O)(=O)c2ccc(OC)cc2)CC1 | 0.444 |
| Cn1c(C(=O)NCCCN2CCCCC2)cc2sccc21 | -1.16 |
| Cn1c(=O)[nH]c(=O)c2c1nc(N1CCN(CCO)CC1)n2CCSc1nc2ccccc2s1 | -0.514 |
| COc1ccc(CSc2nc(N3CCOCC3)c3c(c2C#N)CC(C)(C)OC3)cc1 | 0.045 |
| COc1ccc(-c2nnn(Cc3nc(N)nc(N4CCCCC4)n3)n2)cc1 | -1.19 (active) |
| Cc1ccc(C(C(=O)NC2CCCC2)N(Cc2ccco2)C(=O)CCC(=O)Nc2ccccn2)cc1 (stereo not given) | -0.0611 |
| CC1Cc2nc(SCC(=O)Nc3ccccc3F)n(C)c(=O)c2S1 (stereo not given) | -0.851 |
| CCOc1ccc(CN(Cc2ccco2)C(c2cccs2)c2nnnn2C(C)(C)C)cc1 (stereo not given) | -0.0188 |
| CCCC(=O)Nc1ccc(Cl)c(NC(=O)c2ccc(Br)o2)c1 | 0.768 |
| COC(=O)C1(S(=O)(=O)C2(C(=O)OC)CCCC2)CCCC1 | -0.00987 |
| CNC(=O)CN1C(=O)c2ccccc2S1(=O)=O | 0.00139 |
| C=CCOc1ccc(/C=N/n2cncn2)cc1OC | 0.195 |

| Compound | B-score |
| --- | --- |
| CCOc1ccc(C(=O)Nc2ccncc2)cc1 | 0.109 |
| Fc1ccc2[nH]c3c(N4CCN(Cc5ccc6c(c5)OCO6)CC4)ncnc3c2c1 | -0.265 |
| COC(=O)Nc1ccc(S(=O)(=O)N(C)CC(F)(F)C(F)F)cc1 | 0.467 |
| O=C(Nc1ccncc1)c1c(F)cccc1F | -4.49 (active) |
| CC[C@]1(O)C[C@@H]2CN(CCc3c([nH]c4ccccc34)[C@@](C(=O)OC)(c3cc4c(cc3OC)N(C)[C@H]3[C@@](O)(C(=O)OC)[C@H](OC(C)=O)[C@]5(CC)C=CCN6CC[C@]43[C@@H]65)C2)C1 | -0.431 |
| Cc1cc(=O)n2nc(N3CCCC(C(=O)N4CCN(C)CC4)C3)sc2n1 (stereo not given) | -0.192 |
| C/C(CC(O)(/C=N/O)c1ccccc1)=N\O (stereo not given) | 0.581 |
| CCOC(=O)N1CCN(C(=O)C2CCN(S(C)(=O)=O)CC2)CC1 | -0.427 |
| CCN1CCN(c2c(Cl)cccc2NC(=O)c2ccc(Br)o2)CC1 | -6.97 (active) |
| Cc1ccccc1C(OCC(O)CN1CCCCC1CCO)c1ccccc1 (stereo not given) | -3.65 (active) |
| C1=C(N2CCOCC2)/C(=C/c2nc3ccccc3[nH]2)CC1 | 0.998 |
| COCCNC(=O)C(C#N)c1nc2ccccc2nc1N1CCN(Cc2ccc3c(c2)OCO3)CC1 (stereo not given) | 0.357 |
| O=C(CC(NCCN1CCOCC1)C(=O)O)Nc1cccc(Cl)c1 (stereo not given) | -0.31 |
| CCS(=O)(=O)N1CCC(C(=O)N2CCN(c3ccccc3)CC2)CC1 | -0.14 |
| CCOc1ccccc1NC(=O)c1cc(S(=O)(=O)N2CCC3(CC2)OCCO3)ccc1F | -0.759 |
| CCOC(=O)N1CCN(C(=O)C2CCN(c3ncnc4c3sc3cccc(F)c34)CC2)CC1 | -6.68 (active) |
| O=S(=O)(O)c1nc2ccccc2n1Cc1ccc(Cl)cc1 | 0.456 |
| Cn1c(=O)c(=O)n(C)c2cc(S(=O)(=O)NCCc3ccccc3)ccc21 | 0.991 |
| CCOC(=O)CCc1c(C)c(C#N)c2[nH]c3ccccc3n2c1=O | -0.0991 |
| CCCc1nnc(NC(=O)CN2C(=O)c3ccccc3S2(=O)=O)s1 | -0.485 |
| Cc1c(C(=O)Nc2ccccc2Cl)oc2ccc(S(=O)(=O)N3CCC4(CC3)OCCO4)cc12 | 2.7 (active) |
| Cc1c(C(=O)N2CCOCC2)[nH]c2ccc(OCc3ccccc3)cc12 | -2.27 |
| C[C@H](NC(=O)OC(C)(C)C)c1nnc(SCC(=O)Nc2ccc(Br)cc2)o1 | 0.0617 |

| Compound | B-score |
| --- | --- |
| Cc1ccc(Nc2nc(CSc3nnnn3-c3ccccc3)cc(=O)[nH]2)cc1 | -0.208 |
| Cc1ccccc1Cn1c(=O)[nH]c2ccccc21 | -1.7 |
| Cc1cc(C)c2[nH]c(=O)c(C(c3nnnn3Cc3ccc4c(c3)OCO4)N3CCCC3)cc2c1 (stereo not given) | 0.419 |
| CCN1CCCC1CNC(=O)c1cc2c(=O)n(C)c3ccccc3c2n1C (stereo not given) | -1.39 |
| O=C(Nc1cccc(C(=O)N2CCCC2)c1)c1ccccc1 | 0.0406 |
| CCOC(=O)N1CCC(NC(=O)c2cnn3ccccc23)CC1 | 0.733 |
| CCCCCn1c(SCCC(C)C)nc2c1c(=O)[nH]c(=O)n2C | -0.348 |
| CC(=O)Nc1cccc(NC(=O)c2c(-c3ccccc3)noc2C)c1 | 0.424 |
| CCOC(=O)N1CCN(C(=O)C2CC(c3ccc(F)cc3)=NO2)CC1 (stereo not given) | 1.56 |
| O=C1CC(Cc2ccccc2)C(=O)N1c1ccc(Cl)cn1 (stereo not given) | -0.406 |
| Cc1nc2ccccc2c2oc(C(=O)NCC3CCCO3)cc12 (stereo not given) | 0.0181 |
| COc1ccc(N2CCN(Cc3cc(=O)oc4ccc5ccccc5c34)CC2)cc1 | 0.836 |
| COc1ccc(S(=O)(=O)Nc2ccc3c(c2)OCO3)cc1Cl | -4.67 (active) |
| CCOc1cc(C)c(Cl)cc1S(=O)(=O)n1nnc2ccccc21 | 0.583 |
| Cc1ccc(S(=O)(=O)Cn2nnnc2CN2CCN(Cc3ccc4c(c3)OCO4)CC2)cc1 | -0.838 |
| N=c1c2c3c(sc2ncn1N)CCCCC3 | 1.08 |
| COc1cc(C(=O)Nc2oc(-c3ccccc3)c(-c3ccccc3)c2C#N)cc(OC)c1OC | -0.934 |
| O=C(CSc1nc2[nH]ncc2c(=O)n1-c1ccccc1)N1CCCc2ccccc21 | 0.281 |
| CN(C)CCNC(=O)C(C(=O)c1ccccc1)n1ccccc1=O (stereo not given) | 0.0113 |
| CC(C)OCCCNc1ncnc2c1[nH]c1ccc(F)cc12 | -5.34 (active) |
| COCCNCCOCCOc1cccc(OC)c1 | 0.826 |
| O=C(C(c1ccccc1)c1ccccc1)N1CCN(CC(O)COc2ccccc2)CC1 (stereo not given) | -2.34 (active) |
| OC(COc1ccccc1)Cn1cc(Br)cn1 (stereo not given) | -0.268 |

| Compound | B-score |
| --- | --- |
| CCOc1ccc(C2C(C(=O)NC)=C(C)Nc3nc4ccccc4n32)cc1OC (stereo not given) | -3.24 (active) |
| CCOC(=O)Nc1ccc2c(c1)N(C(=O)CN1CCN3CCCC3C1)c1ccccc1CC2 (stereo not given) | -4.22 (active) |
| CCOC(=O)C(C(=O)OCC)C(C#N)c1ccccc1 (stereo not given) | 0.000361 |
| CC(C)C1C2=C(CC(C)(C)CC2=O)ON1c1ccccc1 (stereo not given) | -0.269 |
| COc1ccc(NC(=O)Nc2cccc3cccnc23)cc1 | -0.447 |
| COC(=O)NC1(C(F)(F)F)NC(=O)N(C2CCCCC2)C1=O (stereo not given) | -0.0429 |
| CCn1c(Cc2ccccc2)nnc1SCC(=O)Nc1ccccc1 | -0.642 |
| Cc1ccc(C)c(NC(=O)CSc2nnc(Cc3cccn3C)n2-c2ccc(F)cc2)c1 | 0.873 |
| CCOC(=O)c1c(NC(=O)c2ccc(Br)o2)sc2c1CCCC2 | 0.689 |
| COc1ccccc1N1CCN(C(=O)c2cn(-c3ccccc3)nc2-c2cccnc2)CC1 | 1.85 (active) |
| FC(F)(F)c1cccc(Nc2ncnc3ccccc23)c1 | 0.376 |
| N#CC(C(=O)c1ccc(S(=O)(=O)N2CCCCCC2)cc1)c1nc2ccccc2[nH]1 (stereo not given) | -4.04 (active) |
| CC(=O)Nn1cc2c(=O)n(C)c(=O)n(C)c2c1 | 0.526 |
| CC(=O)OC(C(=O)NC1CCCCC1)c1ccccc1 (stereo not given) | 0.565 |
| CCCN1C2=C(C(=O)CCC2)C(c2ccc(O)c(Br)c2)C2=C1CCCC2=O | 0.273 |
| CC(Nc1nc(N2CCCC2)nc2ccccc12)c1ccccc1 (stereo not given) | -1.8 |
| N#Cc1ccc(OCCN2C(=O)NC3(CCSC3)C2=O)cc1 (stereo not given) | 0.213 |
| CCc1c(C)sc(NC(=O)c2ccc(Br)o2)c1C(=O)OC | -0.053 |
| CSc1nnc2c(n1)OC(c1ccsc1)N(C(C)=O)c1ccccc1-2 (stereo not given) | -8.49 (active) |
| C(=N\n1cnnc1)/c1cccnc1 | -0.0308 |
| CCOC(=O)N1CCC(NC(=O)COc2cc(=O)n(C)c3ccccc23)CC1 | 0.854 |
